The source of these data is article PMC7862700, “An all-to-all approach to the identification of sequence-specific readers for epigenetic DNA modifications on cytosine”.

What all share (test): DAPPL (digital affinity profiling via proximity ligation, sequencing); 10 mM Tris-HCl pH 7.5, 50 mM NaCl, 1 mM DTT, 4% glycerol, room temperature, 30 min; GST-TFs on glutathione beads, 16-mer random dsDNA library, 0.1% formaldehyde crosslink after washing; high values mean tight binding
Holding throughout (settings): protein: recombinant; tags: N-terminal GST; dsDNA, one strand shown

In one test the target is T1, ELK1 (Homo sapiens, UniProt P19419 1-428).
T1 sequence: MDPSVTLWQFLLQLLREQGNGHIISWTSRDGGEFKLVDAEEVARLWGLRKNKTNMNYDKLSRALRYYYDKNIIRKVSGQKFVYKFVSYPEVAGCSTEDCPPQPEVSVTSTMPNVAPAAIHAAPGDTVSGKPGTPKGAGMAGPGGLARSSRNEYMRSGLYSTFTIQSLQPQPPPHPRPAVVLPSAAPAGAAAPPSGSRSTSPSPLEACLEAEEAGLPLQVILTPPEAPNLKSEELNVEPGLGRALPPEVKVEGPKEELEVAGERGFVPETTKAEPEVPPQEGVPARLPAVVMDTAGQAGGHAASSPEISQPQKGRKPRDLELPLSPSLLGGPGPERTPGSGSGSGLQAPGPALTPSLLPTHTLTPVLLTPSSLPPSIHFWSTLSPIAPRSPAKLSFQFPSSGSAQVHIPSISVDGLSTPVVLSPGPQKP
The gist of the method: (§1)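 Beads coated with glutathione captured GST-fused human transcription factors that had been expressed in yeast, and the factors were then given DNA barcodes and pooled with a tag-only sample. The pools were incubated with 200 nmole of a random double-stranded 16-mer DNA library in Tris/NaCl/DTT/glycerol buffer for 30 min at room temperature, washed, crosslinked with 0.1% formaldehyde and proximity-ligated with BsaI/T4 ligase at 37 °C for 1 h. PCR amplification and Illumina NextSeq500 sequencing came last. Binding signal is each hexamer's read frequency for a factor divided by its frequency for the tag-only sample.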

The next test concerns the target T2, GABPA (Homo sapiens, UniProt Q06546 1-454).
T2 sequence: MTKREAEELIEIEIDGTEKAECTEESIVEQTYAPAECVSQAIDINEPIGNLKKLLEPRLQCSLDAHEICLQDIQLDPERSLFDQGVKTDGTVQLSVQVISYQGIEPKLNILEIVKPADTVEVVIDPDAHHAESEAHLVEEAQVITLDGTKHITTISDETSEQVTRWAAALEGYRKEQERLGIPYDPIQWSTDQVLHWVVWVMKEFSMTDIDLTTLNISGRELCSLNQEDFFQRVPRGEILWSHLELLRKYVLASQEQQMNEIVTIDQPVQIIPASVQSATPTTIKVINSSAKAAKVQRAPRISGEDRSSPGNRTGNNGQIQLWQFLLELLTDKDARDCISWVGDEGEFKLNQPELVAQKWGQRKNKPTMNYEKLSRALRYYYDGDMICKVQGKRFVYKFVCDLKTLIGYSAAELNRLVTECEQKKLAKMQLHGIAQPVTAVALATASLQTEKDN
The gist of the method: as §1

The target of another test is T3, ERG (Homo sapiens, UniProt P11308 1-479).
T3 sequence: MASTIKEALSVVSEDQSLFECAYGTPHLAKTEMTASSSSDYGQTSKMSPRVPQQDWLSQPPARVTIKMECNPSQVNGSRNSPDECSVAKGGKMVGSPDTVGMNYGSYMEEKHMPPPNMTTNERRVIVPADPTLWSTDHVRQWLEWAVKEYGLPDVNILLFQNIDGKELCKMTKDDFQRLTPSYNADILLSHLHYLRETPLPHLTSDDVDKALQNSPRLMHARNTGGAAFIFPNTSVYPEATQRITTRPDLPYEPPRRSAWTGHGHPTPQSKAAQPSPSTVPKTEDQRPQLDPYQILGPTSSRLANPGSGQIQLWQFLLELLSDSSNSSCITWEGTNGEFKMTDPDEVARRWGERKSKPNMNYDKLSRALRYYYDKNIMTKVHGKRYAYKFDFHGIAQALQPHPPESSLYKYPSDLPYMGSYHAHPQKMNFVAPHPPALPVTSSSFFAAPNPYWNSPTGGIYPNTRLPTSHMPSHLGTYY
The gist of the method:
as §1

A further test has as its target ELF1 (Homo sapiens, UniProt P32519 1-619). The gist of the method: as §1
The target of another test is T4, EHF (Homo sapiens, UniProt Q9NZC4 1-300).
T4 sequence: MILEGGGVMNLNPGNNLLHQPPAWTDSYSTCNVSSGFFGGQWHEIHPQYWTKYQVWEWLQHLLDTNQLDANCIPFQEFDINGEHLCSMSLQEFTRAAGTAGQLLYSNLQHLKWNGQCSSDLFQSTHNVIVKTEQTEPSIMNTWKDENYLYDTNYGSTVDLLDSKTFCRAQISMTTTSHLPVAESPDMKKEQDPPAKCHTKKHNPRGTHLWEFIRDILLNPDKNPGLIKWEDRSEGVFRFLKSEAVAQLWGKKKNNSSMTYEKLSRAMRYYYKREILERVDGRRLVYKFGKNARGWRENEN
An outline of the steps: as §1

A further test has as its target SPI1 (Homo sapiens, UniProt P17947 1-270). An outline of the steps: as §1
A further test has as its target SPIB (Homo sapiens, UniProt Q01892 1-262). The gist of the method: as §1
The target of a further test is T5, FEV (Homo sapiens, UniProt Q99581 1-238).
T5 sequence: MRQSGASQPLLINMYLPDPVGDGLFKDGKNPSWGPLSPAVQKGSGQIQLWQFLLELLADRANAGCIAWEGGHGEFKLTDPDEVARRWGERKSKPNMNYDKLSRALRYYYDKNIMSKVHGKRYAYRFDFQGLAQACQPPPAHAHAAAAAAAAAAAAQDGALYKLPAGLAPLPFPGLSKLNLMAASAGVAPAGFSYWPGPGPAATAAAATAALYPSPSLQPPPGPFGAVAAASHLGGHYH
The gist of the method:
as §1

Another test addresses ETV5 (Homo sapiens, UniProt P41161 1-510). The gist of the method: as §1
In a further test the target is ELF4 (Homo sapiens, UniProt Q99607 1-663). An outline of the steps: as §1
ELF4, sequence (Q99607 whole entry): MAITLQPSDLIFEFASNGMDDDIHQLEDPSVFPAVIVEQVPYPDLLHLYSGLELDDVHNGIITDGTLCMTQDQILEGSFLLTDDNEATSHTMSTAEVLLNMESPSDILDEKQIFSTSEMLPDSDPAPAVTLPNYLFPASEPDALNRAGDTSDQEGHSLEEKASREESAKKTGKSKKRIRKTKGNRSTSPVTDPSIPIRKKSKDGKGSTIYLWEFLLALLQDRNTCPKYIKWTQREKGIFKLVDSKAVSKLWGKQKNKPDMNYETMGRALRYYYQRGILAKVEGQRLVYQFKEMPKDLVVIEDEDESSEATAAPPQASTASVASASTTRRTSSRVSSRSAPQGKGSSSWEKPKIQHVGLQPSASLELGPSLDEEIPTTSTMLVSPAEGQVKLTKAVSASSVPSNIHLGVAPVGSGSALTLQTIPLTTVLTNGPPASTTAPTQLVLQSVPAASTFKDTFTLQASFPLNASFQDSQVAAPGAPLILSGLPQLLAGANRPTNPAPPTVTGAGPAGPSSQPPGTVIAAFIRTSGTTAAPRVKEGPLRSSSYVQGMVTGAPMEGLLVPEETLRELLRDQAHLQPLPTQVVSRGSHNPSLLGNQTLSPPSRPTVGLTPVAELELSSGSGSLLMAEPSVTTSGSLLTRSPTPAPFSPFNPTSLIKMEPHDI
The target of another test is T6, ELK4 (Homo sapiens, UniProt P28324-2 1-405).
T6 sequence: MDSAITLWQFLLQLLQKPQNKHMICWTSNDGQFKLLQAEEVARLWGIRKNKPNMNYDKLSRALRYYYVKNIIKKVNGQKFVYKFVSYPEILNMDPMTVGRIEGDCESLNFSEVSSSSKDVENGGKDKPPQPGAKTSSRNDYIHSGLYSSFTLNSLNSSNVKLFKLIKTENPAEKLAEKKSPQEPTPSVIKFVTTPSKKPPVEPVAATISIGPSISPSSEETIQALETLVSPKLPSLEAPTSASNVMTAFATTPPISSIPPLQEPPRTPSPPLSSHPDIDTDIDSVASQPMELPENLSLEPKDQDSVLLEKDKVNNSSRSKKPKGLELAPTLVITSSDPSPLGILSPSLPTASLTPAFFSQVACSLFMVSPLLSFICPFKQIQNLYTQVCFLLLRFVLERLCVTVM
An outline of the steps: as §1

The target of the next test is ETV1 (Homo sapiens, UniProt P50549 1-477). The gist of the method:
as §1

The target in another test is T7, ERF (Homo sapiens, UniProt P50548 1-548).
T7 sequence: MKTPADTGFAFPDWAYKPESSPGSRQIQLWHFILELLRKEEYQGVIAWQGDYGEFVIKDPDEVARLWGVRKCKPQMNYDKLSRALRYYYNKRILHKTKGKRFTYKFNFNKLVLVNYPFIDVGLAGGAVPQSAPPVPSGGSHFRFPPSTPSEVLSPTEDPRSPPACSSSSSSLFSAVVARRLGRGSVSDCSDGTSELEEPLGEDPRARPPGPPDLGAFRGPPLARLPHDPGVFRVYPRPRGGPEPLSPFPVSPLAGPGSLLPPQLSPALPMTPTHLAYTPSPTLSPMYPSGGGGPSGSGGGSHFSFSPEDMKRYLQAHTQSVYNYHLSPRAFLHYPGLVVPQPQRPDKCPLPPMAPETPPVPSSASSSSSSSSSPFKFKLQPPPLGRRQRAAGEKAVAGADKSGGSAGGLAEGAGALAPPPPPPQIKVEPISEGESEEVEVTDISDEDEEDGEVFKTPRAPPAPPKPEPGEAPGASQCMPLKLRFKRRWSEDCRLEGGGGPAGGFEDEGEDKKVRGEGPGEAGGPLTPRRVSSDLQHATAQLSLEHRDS
The gist of the method:
as §1

The next test concerns the target T8, ETV3L (Homo sapiens, UniProt Q6ZN32 1-361).
T8 sequence: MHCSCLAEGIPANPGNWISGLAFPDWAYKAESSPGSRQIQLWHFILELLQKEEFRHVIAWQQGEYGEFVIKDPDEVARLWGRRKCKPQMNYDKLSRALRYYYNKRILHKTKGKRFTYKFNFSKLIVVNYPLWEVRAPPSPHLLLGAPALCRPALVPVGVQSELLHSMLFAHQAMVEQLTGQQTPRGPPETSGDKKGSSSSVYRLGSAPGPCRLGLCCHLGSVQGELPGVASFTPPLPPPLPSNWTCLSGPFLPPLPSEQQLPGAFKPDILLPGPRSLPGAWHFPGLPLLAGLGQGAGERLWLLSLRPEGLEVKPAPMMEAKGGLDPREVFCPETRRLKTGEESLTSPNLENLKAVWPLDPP
An outline of the steps:
as §1

A further test addresses T9, ETS2 (Homo sapiens, UniProt P15036 1-469).
T9 sequence: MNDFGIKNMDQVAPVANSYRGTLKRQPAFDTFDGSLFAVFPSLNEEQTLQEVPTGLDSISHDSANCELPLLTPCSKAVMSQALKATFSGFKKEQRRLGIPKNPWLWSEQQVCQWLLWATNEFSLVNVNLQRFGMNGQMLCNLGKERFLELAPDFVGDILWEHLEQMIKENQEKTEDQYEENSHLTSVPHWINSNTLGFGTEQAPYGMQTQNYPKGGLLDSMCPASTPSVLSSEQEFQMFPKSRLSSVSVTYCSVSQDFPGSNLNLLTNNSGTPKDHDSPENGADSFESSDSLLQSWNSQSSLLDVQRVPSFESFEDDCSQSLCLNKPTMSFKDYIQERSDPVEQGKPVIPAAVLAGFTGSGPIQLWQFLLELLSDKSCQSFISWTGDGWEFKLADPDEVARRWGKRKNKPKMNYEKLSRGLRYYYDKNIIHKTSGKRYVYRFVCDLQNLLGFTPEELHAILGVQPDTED
An outline of the steps:
as §1

For a further test, the target named is T10, SPDEF (Homo sapiens, UniProt O95238 1-335).
T10 sequence: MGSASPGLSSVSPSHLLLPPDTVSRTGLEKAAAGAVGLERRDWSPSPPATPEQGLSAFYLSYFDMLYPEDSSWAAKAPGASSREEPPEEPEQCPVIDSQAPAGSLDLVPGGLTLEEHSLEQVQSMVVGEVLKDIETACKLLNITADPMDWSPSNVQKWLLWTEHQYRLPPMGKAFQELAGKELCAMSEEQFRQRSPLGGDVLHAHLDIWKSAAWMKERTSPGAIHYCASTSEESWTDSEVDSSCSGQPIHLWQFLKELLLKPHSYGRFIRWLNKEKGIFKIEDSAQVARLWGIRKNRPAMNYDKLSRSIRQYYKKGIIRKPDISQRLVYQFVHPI
The gist of the method:
as §1

In the next test the target is T11, ETV7 (Homo sapiens, UniProt Q9Y603 1-341).
T11 sequence: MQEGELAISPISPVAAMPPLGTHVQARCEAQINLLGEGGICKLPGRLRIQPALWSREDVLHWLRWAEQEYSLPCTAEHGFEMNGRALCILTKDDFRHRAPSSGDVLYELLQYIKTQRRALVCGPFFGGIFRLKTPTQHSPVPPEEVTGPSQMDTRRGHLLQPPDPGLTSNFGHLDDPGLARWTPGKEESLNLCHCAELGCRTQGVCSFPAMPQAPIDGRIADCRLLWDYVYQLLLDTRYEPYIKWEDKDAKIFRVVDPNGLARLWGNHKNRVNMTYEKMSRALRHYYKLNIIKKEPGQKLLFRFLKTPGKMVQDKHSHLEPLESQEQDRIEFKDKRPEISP
The gist of the method: as §1

In the next test the target is T12, ETV3 (Homo sapiens, UniProt P41162-2 1-143).
T12 sequence: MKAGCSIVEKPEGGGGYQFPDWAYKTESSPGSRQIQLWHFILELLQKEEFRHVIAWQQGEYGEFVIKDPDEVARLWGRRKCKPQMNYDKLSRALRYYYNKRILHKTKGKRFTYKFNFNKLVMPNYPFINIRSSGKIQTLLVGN
The gist of the method: as §1

The target in another test is ETV6 (Homo sapiens, UniProt P41212 1-452). An outline of the steps: as §1
ETV6, sequence (P41212 whole entry): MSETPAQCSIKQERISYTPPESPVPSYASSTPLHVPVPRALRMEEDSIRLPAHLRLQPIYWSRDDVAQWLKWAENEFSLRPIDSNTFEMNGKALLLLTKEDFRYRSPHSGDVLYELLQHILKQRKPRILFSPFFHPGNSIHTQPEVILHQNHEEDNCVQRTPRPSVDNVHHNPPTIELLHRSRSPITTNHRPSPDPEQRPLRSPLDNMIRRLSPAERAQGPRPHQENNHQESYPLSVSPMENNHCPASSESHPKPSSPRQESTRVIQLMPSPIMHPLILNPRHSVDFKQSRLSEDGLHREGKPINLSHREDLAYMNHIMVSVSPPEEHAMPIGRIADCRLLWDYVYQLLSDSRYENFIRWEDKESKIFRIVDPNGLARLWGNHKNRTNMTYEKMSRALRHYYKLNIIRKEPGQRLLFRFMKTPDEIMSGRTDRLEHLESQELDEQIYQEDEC

SPIB, sequence (Q01892 whole entry): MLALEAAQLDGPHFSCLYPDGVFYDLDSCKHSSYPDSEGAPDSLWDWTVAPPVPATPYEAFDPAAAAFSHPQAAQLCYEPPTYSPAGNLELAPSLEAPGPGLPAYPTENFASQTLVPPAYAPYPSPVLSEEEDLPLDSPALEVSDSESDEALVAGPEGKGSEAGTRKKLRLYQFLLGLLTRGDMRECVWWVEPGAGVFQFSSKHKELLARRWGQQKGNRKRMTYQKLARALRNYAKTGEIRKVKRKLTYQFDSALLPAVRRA
ETV1, sequence (P50549 whole entry): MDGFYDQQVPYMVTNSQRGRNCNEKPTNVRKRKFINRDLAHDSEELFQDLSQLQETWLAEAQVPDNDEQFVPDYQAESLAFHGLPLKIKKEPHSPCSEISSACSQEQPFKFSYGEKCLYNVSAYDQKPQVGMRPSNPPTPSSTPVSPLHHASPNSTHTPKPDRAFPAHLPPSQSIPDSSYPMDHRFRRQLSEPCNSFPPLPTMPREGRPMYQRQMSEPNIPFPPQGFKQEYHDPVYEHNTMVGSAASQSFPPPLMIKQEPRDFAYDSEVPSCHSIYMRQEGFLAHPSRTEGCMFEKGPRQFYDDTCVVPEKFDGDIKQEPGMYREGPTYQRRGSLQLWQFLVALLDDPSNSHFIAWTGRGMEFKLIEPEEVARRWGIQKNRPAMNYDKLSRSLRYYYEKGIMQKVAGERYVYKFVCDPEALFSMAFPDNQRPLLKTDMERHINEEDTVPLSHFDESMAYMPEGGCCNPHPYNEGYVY
ETV5, sequence (P41161 whole entry): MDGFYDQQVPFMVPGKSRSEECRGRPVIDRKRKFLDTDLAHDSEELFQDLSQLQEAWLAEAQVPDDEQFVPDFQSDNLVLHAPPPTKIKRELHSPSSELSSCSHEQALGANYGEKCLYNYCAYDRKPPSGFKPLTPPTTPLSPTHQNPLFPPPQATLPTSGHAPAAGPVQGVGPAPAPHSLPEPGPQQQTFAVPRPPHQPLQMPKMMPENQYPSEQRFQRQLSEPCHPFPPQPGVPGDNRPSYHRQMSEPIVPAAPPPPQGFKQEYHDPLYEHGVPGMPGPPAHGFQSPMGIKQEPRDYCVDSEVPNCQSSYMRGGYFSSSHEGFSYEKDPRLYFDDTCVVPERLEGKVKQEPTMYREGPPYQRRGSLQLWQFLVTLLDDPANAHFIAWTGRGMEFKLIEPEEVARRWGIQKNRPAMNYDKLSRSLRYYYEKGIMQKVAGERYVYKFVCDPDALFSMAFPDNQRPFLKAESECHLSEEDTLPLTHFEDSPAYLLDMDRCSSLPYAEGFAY
ELF1, sequence (P32519 whole entry): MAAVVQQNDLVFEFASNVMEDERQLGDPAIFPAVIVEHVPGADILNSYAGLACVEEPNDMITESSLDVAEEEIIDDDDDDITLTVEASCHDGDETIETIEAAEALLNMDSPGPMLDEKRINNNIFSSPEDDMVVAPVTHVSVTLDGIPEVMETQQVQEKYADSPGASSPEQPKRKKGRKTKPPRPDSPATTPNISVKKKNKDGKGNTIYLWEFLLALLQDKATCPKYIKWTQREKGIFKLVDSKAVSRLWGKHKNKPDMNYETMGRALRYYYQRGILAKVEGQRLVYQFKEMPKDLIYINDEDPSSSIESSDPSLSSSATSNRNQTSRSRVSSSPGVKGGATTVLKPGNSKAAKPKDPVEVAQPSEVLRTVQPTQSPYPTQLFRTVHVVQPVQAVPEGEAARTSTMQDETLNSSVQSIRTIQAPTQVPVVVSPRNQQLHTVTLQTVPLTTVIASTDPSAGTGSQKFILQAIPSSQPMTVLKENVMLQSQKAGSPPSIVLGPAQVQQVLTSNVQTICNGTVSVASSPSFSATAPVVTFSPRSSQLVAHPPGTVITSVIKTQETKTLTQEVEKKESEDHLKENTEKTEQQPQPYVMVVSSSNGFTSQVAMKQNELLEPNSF

Regarding GTTGTT, the binding signal is 1.12 fold enrichment (6-mer frequency, TF over GST control) with ELK1; 1.04 fold enrichment (6-mer frequency, TF over GST control) with GABPA; 1.02 fold enrichment (6-mer frequency, TF over GST control) in the test with ERG; 1.09 fold enrichment (6-mer frequency, TF over GST control) with ELF1; 1.12 fold enrichment (6-mer frequency, TF over GST control) with EHF; 1.09 fold enrichment (6-mer frequency, TF over GST control) in the test with SPI1. Moreover, the binding signal was 1.22 fold enrichment (6-mer frequency, TF over GST control) in the test with SPIB; 1.1 fold enrichment (6-mer frequency, TF over GST control) with FEV; 1.02 fold enrichment (6-mer frequency, TF over GST control) with ETV5; 1.04 fold enrichment (6-mer frequency, TF over GST control) with ELF4; 1.33 fold enrichment (6-mer frequency, TF over GST control) with ELK4; 1.14 fold enrichment (6-mer frequency, TF over GST control) with ETV1. Also, the binding signal in the test with ERF is 1.06 fold enrichment (6-mer frequency, TF over GST control); with ETV3L it was 1.14 fold enrichment (6-mer frequency, TF over GST control); with ETS2, 1.06 fold enrichment (6-mer frequency, TF over GST control); in the test with SPDEF it was 1.12 fold enrichment (6-mer frequency, TF over GST control); with ETV7 it was 1.25 fold enrichment (6-mer frequency, TF over GST control); with ETV3, 1.11 fold enrichment (6-mer frequency, TF over GST control). For the same sequence, the binding signal with ETV6 is 1.09 fold enrichment (6-mer frequency, TF over GST control).
